From PubChem BioAssay (NCI) come the findings set out here.

About 79,000 compounds went through this panel and 15% of them were active in at least one assay; those are over-represented in the sample as a whole. Unmarked numbers belong to inactive results. Activity calls are given as the source filed them. Rule as the data show it: active = growth inhibition above about 70%; inactive = the rest.

The nature of experiment [1]: NCI Yeast Anticancer Drug Screen. Data for the rad50 strain (AID 155).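 Also: 0% = growth of vehicle-only cultures of the same strain.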 The following applies: S. cerevisiae rad50 strain growth inhibition; at 50.0 µM; active compounds read high. The gist of the method: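 Growth of the mutant yeast was measured after compound exposure and referenced to vehicle-treated cultures.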
The nature of experiment [2]: NCI Yeast Anticancer Drug Screen. Data for the mec2-1 strain (AID 157). The following applies: S. cerevisiae mec2-1 strain, at 50.0 µM, active compounds read high. In short, it runs like this: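 Vehicle-treated cultures served as reference for growth inhibition of compound-exposed mec2-1 yeast.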
The nature of experiment [3]: NCI Yeast Anticancer Drug Screen. Data for the sgs1 mgt1 strain (AID 161).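 Also: 0% = growth of cultures given vehicle only.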 The following applies: S. cerevisiae sgs1 mgt1 strain, at 50.0 µM, active compounds read high. The gist of the method:
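Inhibition of yeast growth, normalised to vehicle-treated controls, is reported for a strain bearing genetic alterations in DNA damage repair.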

Experiment [4] is described as follows: NCI Yeast Anticancer Drug Screen. Data for the cln2 rad14 strain (AID 165).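 Also: 0% = growth equal to vehicle treated cultures.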 The following applies: S. cerevisiae cln2 rad14 strain, at 50.0 µM, active compounds read high. In short, it runs like this:
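Each compound was tested on cln2 rad14 yeast. Inhibition of growth was calculated against vehicle-exposed controls.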

Experiment [5] is described as follows: NCI Yeast Anticancer Drug Screen. Data for the bub3 strain (AID 167). The following applies: S. cerevisiae bub3 mutant strain, at 50.0 µM, active compounds read high. The gist of the method: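 Whole-cell yeast assay. The mutant strain was incubated with compounds, and growth inhibition was determined by comparison with vehicle-treated cells.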
Experiment [6] is described as follows: NCI Yeast Anticancer Drug Screen. Data for the mlh1 rad18 strain (AID 175). The following applies: S. cerevisiae mlh1 rad18 strain growth inhibition; at 50.0 µM; active compounds read high. The gist of the method:
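Vehicle-treated cultures served as the reference for growth inhibition in a yeast strain carrying DNA damage repair alterations exposed to each compound.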

`Cc1ccn2c(CCc3nnc4cc(C)ccn34)nnc2c1`: the growth inhibition is -1.4% in experiment [1]; -33.4% in experiment [2]; -42.4% in experiment [3]; 0.4% in experiment [4]; -26.1% in experiment [5]; 12.3% in experiment [6].
Take `CCOC(=S)SC(=S)SC(=S)OCC`: the growth inhibition was 1.15% in experiment [1]; -27.1% in experiment [2]; 2.6% in experiment [3]; -27.8% in experiment [4]; -7.75% in experiment [5]; -22.2% in experiment [6].
As to `CCN(CC)CCCNC(Cc1ccccc1)c1ccc(OC)cc1` (stereo unspecified), the growth inhibition was -1.85% in experiment [1]; -7.45% in experiment [2]; -4.05% in experiment [3]; 9.05% in experiment [4]; -17.6% in experiment [5]; -19.8% in experiment [6].
Consider `NCCCCCC(CCN)SCC1OC(n2cnc3c(N)ncnc32)C(O)C1O` (stereo unspecified), for which the growth inhibition in experiment [1] is 17.6%; in experiment [2] it was -2.45%; in experiment [3], -5.1%; in experiment [4], -7.45%; in experiment [5] it was -0.95%; in experiment [6] it was 25.9%.
On to `Nc1ccccc1SC1CC(=O)N(c2cccc(Cl)c2)C1=O` (stereo unspecified), for which the growth inhibition is -10.6% in experiment [1]; -25.4% in experiment [2]; -4.7% in experiment [3]; -7.3% in experiment [4]; -1.05% in experiment [5]; -25.1% in experiment [6].
With `CCO/C([O-])=C(\C=N\S(=O)(=O)c1ccc(C)cc1)[n+]1ccc(C)cc1`, the growth inhibition in experiment [1] is 13.8%; in experiment [2] it was 14.7%; in experiment [3], 12.2%; in experiment [4], -17.1%; in experiment [5] it was -4.2%; in experiment [6], 6.45%.
With `NCCNC(=O)Cc1cccs1`, the growth inhibition in experiment [1] is 1.5%; in experiment [2], -8.5%; in experiment [3] it was -12.4%; in experiment [4], -21.6%; in experiment [5] it was 4.45%; in experiment [6], -0.8%.
For `CCOc1ccc(NC(C)=O)c([N+](=O)[O-])c1`, the growth inhibition in experiment [1] was -7.05%; in experiment [2] it was -1.25%; in experiment [3], 21%; in experiment [4] it was 9.45%; in experiment [5] it was -3.35%; in experiment [6], 2.55%.
`COC1=NC2(C)C(C)=C(c3ccccc3)C1(C)c1ccccc12` (stereo unspecified): the growth inhibition in experiment [1] was -12.2%; in experiment [2], -4.4%; in experiment [3] it was -14.6%; in experiment [4], -46.8%; in experiment [5], 7.25%; in experiment [6], -3.8%.
With `C/C(CC1CC=CCC1)=N\NC(N)=O` (stereo unspecified), the growth inhibition in experiment [1] was -16.1%; in experiment [2], -4.7%; in experiment [3] it was -2.6%; in experiment [4], -20.5%; in experiment [5], -3.8%; in experiment [6], 30.8%.
Take `O=C(O)C(c1ccccc1)C(O)C1CCCCC1` (stereo unspecified): the growth inhibition was 0.8% in experiment [1]; -1.75% in experiment [2]; -1.15% in experiment [3]; -13.1% in experiment [4]; -8.1% in experiment [5]; 4.5% in experiment [6].
In the case of `Cc1cc(C)c2c(=O)cc(-c3cccc(F)c3)[nH]c2n1`, the growth inhibition was 1.35% in experiment [1]; -0.65% in experiment [2]; -28.2% in experiment [3]; 3.8% in experiment [4]; -1.3% in experiment [5]; -26.1% in experiment [6].
Turning to `Cc1ccc2c(=O)cc(-c3ccccc3)[nH]c2n1`, the growth inhibition in experiment [1] was -48%; in experiment [2] it was -57%; in experiment [3], -42.1%; in experiment [4] it was 11.8%; in experiment [5], -59.1%; in experiment [6] it was -41.1%.
With `O=Cc1sccc1NC(=O)c1ccccc1`, the growth inhibition in experiment [1] was 2.65%; in experiment [2], -14.6%; in experiment [3], -18%; in experiment [4] it was -18.1%; in experiment [5], -7.5%; in experiment [6], 9.15%.
On to `O=C(Cn1c2c(c3ccccc31)CCCC2)N1CCOCC1`, for which the growth inhibition in experiment [1] was -19.3%; in experiment [2], -29.4%; in experiment [3], -14.1%; in experiment [4] it was 5.15%; in experiment [5] it was -23.8%; in experiment [6] it was -19.6%.
`N#CC(NNC(=O)Cc1ccccc1)c1ccccc1O` (stereo unspecified): the growth inhibition in experiment [1] is 0.8%; in experiment [2], -10%; in experiment [3], -2.05%; in experiment [4], -19.4%; in experiment [5], -21.7%; in experiment [6], -12.8%.
As for `Cc1c2cnccc2c(CO)c2[nH]c3ccccc3c12`, the growth inhibition in experiment [1] was 11.6%; in experiment [2], -10.2%; in experiment [3] it was 8.2%; in experiment [4], 4.6%; in experiment [5], -10.9%; in experiment [6], 59.7%.
For the molecule `COC1OC(COS(=O)(=O)c2ccc(C)cc2)C2OC(C)(C)OC2C1OS(=O)(=O)c1ccc(C)cc1` (stereo unspecified), the growth inhibition in experiment [1] is 54.9%; in experiment [2], 16.8%; in experiment [3] it was -4.4%; in experiment [4] it was 84.2% (active); in experiment [5], 3.85%; in experiment [6], 7.1%.
As to `N#Cc1c(=O)[nH]c(=O)n2c1[nH]c1ccccc12`, the growth inhibition is 14.7% in experiment [1]; 19.3% in experiment [2]; 11.9% in experiment [3]; -32.4% in experiment [4]; 12.1% in experiment [5]; 8.15% in experiment [6].
As for `CNC(=S)NNc1ncnc2c1ncn2-c1ccc(C)cc1`, the growth inhibition is -30.4% in experiment [1]; 6.3% in experiment [2]; 5.45% in experiment [3]; 29.7% in experiment [4]; 11.4% in experiment [5]; 4.25% in experiment [6].
With `Cc1cc(O)c2c(c1)C[C@@H](O)C1=C2C(=O)c2c(O)ccc(OC3CC(O)C(OC4CC(OC5CCC(OC6CC(O)C(OC7CC(OC8CCC(O)C(C)O8)C(O)C(C)O7)C(C)O6)C(C)O5)C(O)C(C)O4)C(C)O3)c2C1=O` (stereo partly specified), the growth inhibition in experiment [1] is 88.5% (active); in experiment [2] it was 90.6% (active); in experiment [3], 90.1% (active); in experiment [4], 84.8% (active); in experiment [5], 86.6% (active); in experiment [6] it was 88.5% (active).
